# Assay outcomes: PubChem BioAssay, National Center for Advancing Translational Sciences (NCATS)
# Compounds with a hit are over-represented: about 11% of the library has one in this group of screens.
# G9a inh – qHTS Assay for Inhibitors of Histone Lysine Methyltransferase G9a; Potency, µM (titrated, usually from 102 µM), for inactives: at the highest dose activity, negative = inhibition, most hits filed as inhibitors; Histone-lysine N-methyltransferase EHMT2 (Homo sapiens), Q96KQ7; G9a H3K9 monomethylation, AlphaScreen, 2 h; actives 8.8% (n = 350,000); also: % is scaled to controls: 0 for no effect and ±100 for the full control effect; nearly all actives have a fitted effect of over 75% in size
# Target sequence (Q96KQ7 913-1193 limits assumed): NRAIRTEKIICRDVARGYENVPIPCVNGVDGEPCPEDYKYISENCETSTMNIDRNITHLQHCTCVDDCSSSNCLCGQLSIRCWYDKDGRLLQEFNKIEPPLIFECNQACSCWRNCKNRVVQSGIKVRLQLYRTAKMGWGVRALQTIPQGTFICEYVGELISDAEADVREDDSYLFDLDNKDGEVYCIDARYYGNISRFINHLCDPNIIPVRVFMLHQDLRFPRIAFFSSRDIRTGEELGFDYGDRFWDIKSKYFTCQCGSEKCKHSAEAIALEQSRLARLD
#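 Signal arises when biotinylated H3K9 peptide, once monomethylated, bridges streptavidin donor and antibody-captured acceptor beads. Enzyme at 20 nM was preincubated 15 min with test compounds; peptide 500 nM and SAM 20 uM then reacted for 2 h.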
# JMJD2A Tudor – qHTS Assay for Inhibitors of JMJD2A-Tudor Domain; AlphaScreen JMJD2A-Tudor / H3K4me3 peptide binding; Potency, µM (series often up to 114 µM), for the others: at the top dose activity change, negative = inhibition, actives largely listed as inhibitors; actives 4.4% (n = 390,000); also: % is scaled to controls: 0 for no effect and ±100 for the full control effect; nearly all actives have a fitted effect of over 50% in size
# HP1b chromo inh – HTS for Inhibitors of HP1-beta Chromodomain Interactions with Methylated Histone Tails; Chromobox protein homolog 1 (Homo sapiens), P83916; AlphaScreen HP1-beta / biotin-H3K9me3 peptide binding; Potency, µM (top dose mostly 114 µM), for inactives: at the top dose activity change, negative = inhibition, usual class: inhibitors; actives 0.56% (n = 390,000); also: nearly all actives have a fitted effect of over 70% in size
# Target sequence (P83916 whole entry, looked up): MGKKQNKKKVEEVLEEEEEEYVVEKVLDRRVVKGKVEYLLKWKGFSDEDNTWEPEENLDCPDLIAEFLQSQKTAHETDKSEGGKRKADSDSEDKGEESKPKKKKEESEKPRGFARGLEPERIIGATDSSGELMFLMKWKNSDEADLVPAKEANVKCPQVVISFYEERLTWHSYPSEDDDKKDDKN
#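 HP1-beta protein (50 nM final) preincubated 30 min at room temperature with biotinylated H3(1-18)K9me3 peptide (50 nM) in PBS pH 7.4, 0.01% Tween-20, then compound added for 30 min. AlphaScreen streptavidin donor/nickel chelate acceptor beads (10 ug/mL final), 30 min dark, luminescence read.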
# BAZ2B inh – qHTS Assay for Inhibitors of BAZ2B | AlphaScreen BAZ2B-H3K14Ac peptide displacement | actives 4.4% (n = 360,000) | Potency, µM (top dose mostly 114 µM), without a hit: top-dose activity change, negative = inhibition, hits mostly inhibitors | Bromodomain adjacent to zinc finger domain protein 2B (Homo sapiens), Q9UIF8; also: % is scaled to controls: 0 for no effect and ±100 for the full control effect; nearly all actives have a fitted effect of over 60% in size
#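 Multi-concentration screen (max 110 uM) measuring displacement of acetylated histone H3 peptide from BAZ2B by AlphaScreen, using 50 nM protein, 50 nM peptide and 10 ug/mL streptavidin donor plus Ni-chelate acceptor beads.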
# L3MBTL1 inh – qHTS Assay for the Inhibitors of L3MBTL1 | Lethal(3)malignant brain tumor-like protein 1 (Homo sapiens), Q9Y468 | AlphaScreen L3MBTL1–H3K9me1 peptide binding | Potency, µM (doses to about 57.1 µM), without a hit: at the highest dose activity, negative = inhibition, hits mostly inhibitors | actives 0.66% (n = 230,000) | AID 485360, 2010; also: % is scaled to controls: 0 for no effect and ±100 for the full control effect; nearly all actives have a fitted effect of over 60% in size
#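 First, the protein-peptide complex forms for 30 min at room temperature (L3MBTL1 50 nM, biotinylated H3K9me1 peptide 75 nM). Next, compounds are pin-transferred and incubated 30 min. Finally, AlphaScreen beads are added and read after 30 min.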
# * marks the source's active call; other numbers are inactive results; ? = inconclusive; nt = not tested or not shown; [ ] = remark or other dose. Calls follow the shape of the dose curve; as a rule, active = well fitted inhibition curve with a large enough effect; inconclusive = small, poorly fitted or top-dose-only effect; inactive = no such curve, though single readings can be large or run the other way. Potency is read from the fitted curve at half-maximal effect.
SMILES,G9a inh,JMJD2A Tudor,HP1b chromo inh,BAZ2B inh,L3MBTL1 inh
CCc1nn(Cc2c(C)cc(C)cc2C)c(=O)c2cc3cc(C)ccc3n12,3.8%[59 µM],-5.7%,19.0%,2.9%,nt
Cc1ccc(-n2c(C)cc(/C=N/NC(=O)c3ccncc3)c2C)cc1C,50.1µM*,?,-16.0%,50.1µM*,-24.3%
COc1ccc(-n2c(CN3CCN(c4ccccc4)CC3)nc3ccc([N+](=O)[O-])cc3c2=O)c(OC)c1,39.8µM*,?,?,-37.6%,nt
Cc1ccc(NC(=O)N2CCC(CN3CCC(C)CC3)CC2)cc1F,-19.7%[59 µM],-3.3%,26.7%,-11.5%,nt
COc1ccc(CCNC(=O)C(=O)NCC2OCCN2S(=O)(=O)c2cccs2)cc1 (stereo not given),nt,-14.5%,20.6%,-1.1%,nt
NS(=O)(=O)c1ccc(N/N=C/C=C/c2ccccc2[N+](=O)[O-])cc1,31.6µM*,?,?,?,nt
O=C(NCc1ccco1)c1ccc2c(c1)N(Cc1ccccc1F)C(=O)c1ccccc1S2(=O)=O,?,-16.5%,6.5%,-12.2%,nt
COC(=O)Cn1cnc2c(Cl)nc(F)nc21,nt,-6.8%,55.1%,nt,10.2%
COc1ccc(-n2c(C)cc(C(=O)COc3ccc(C)nc3[N+](=O)[O-])c2C)cc1,?,9.0%,36.8%,?,-10.6%
Cc1cc(NC(=O)CSCC(=O)Nc2cc(Cl)ccc2N2CCN(C)CC2)no1,28.0%[12.7 µM],-7.8%,23.9%,-4.9%,9.8%
O=C(CCS(=O)(=O)c1ccc(Br)cc1)Nc1ccc(Br)cc1F,?,-34.8%[57.1 µM],-25.1%,50.1µM*,?
COc1ccc(-c2onc(C)c2C)cc1S(=O)(=O)Nc1cc(Cl)ccc1C,-19.0%[59 µM],-18.8%,27.8%,-1.3%,nt
COc1ccc(-c2nn(-c3ccccc3)cc2/C=N/Nc2ccc(Cl)c(C(=O)O)c2)cc1OC,39.8µM*,-27.7%,8.3%,-34.4%,-13.6%
COc1ccccc1CNN,25.1µM*,39.8µM*,-1.9%,?,nt
O=C(CSc1nnc(Nc2ccccc2)s1)Nc1ccc(S(=O)(=O)N2CCOCC2)cc1,8.91µM*,-10.8%,21.3%,-1.0%,nt
O=C(O)c1cccc(Nc2nc(C(F)(F)F)nc3ccccc23)c1,-1.1%[59 µM],-9.3%,19.8%,-16.7%,?
Cc1cccc(C(=O)NNS(=O)(=O)c2ccc(F)cc2)c1O,3.8%,2µM*,25.6%,-11.5%,1.5%
CCOC(=O)C1CCCN(C(=O)c2ccc3c(c2)sc2nc(-c4cccc(OC)c4)cn23)C1 (stereo not given),-22.1%[59 µM],-7.2%,20.3%,-17.7%,nt
COCCCn1c(SCC(=O)NCc2ccco2)nc2sc3c(c2c1=O)CCC3,50.1µM*,-35.1%,14.7%,-1.8%,-4.8%
COc1ccccc1CCNC(=O)c1nccnc1C(=O)O,35.5µM*,-3.1%,14.4%,-25.4%,nt
CC(C)(C)C(=O)NCCCC(=O)O,5.2%[12.7 µM],nt,nt,nt,nt
C#CCOCCOCCOCCNc1nc(N2CCN(C(=O)[C@H](C(C)C)n3cc(CCO)nn3)CC2)nc(N2CCN(C(=O)[C@H]([C@@H](C)CC)n3cc(CCCCN)nn3)CC2)n1,50.1µM*,-26.8%,28.5%,-34.1%,2.8%
COc1ccc(Br)cc1CNC(=O)C1CCN(c2nnc(-n3cccc3CNc3ccc(C)cc3)s2)CC1,-2.2%[59 µM],-17.1%,21.3%,-27.6%,nt
Cn1c(=O)c(-c2ccccc2)nc2cnc(OCc3ccccc3)nc21,-4.4%[0.501 µM],nt,nt,nt,nt
CC(=O)Nc1ccc(S(=O)(=O)N2CCN(S(=O)(=O)c3ccccc3)CC2)cc1,2.8%,-0.3%,12.5%,-3.0%,7.3%
SMILES,G9a inh,JMJD2A Tudor,HP1b chromo inh,BAZ2B inh,L3MBTL1 inh
Cc1cccc(NC(=O)CN2C(=S)NC(C)(C)CC2C)c1C (stereo not given),?,-3.5%,-3.6%,3.0%,3.5%
CCn1c(CSCc2ccc(C)cc2)n[nH]c1=S,nt,31.6µM*,2.8%,?,-1.3%
CCOc1cccc(OCCOCCN(C)C)c1,11.2µM*,22.4µM*,?,?,-4.1%
Cc1cccc(-c2c3c(=O)n(C)c(=O)n(C)c3cn2-c2cc(N)c(Cl)cc2Cl)c1,?,?,9.7%,?,nt
COc1cc2[nH]c3c(Cl)ncnc3c2cc1OC,?,-12.1%,20.1%,44.7µM*,-12.5%
S=c1[nH]nc(COc2ccccc2)n1/N=C/c1ccccn1,?,3.98µM*,-12.6%,13.4%,3.8%
